These results are taken from PubChem BioAssay AID1508644 (National Center for Advancing Translational Sciences (NCATS), 2021).

Inconclusive results are not listed. Calls of active or inactive are those of the source. Calls come from the whole dose curve; as a rule, active = well fitted inhibition curve with a large enough effect; inconclusive = small, poorly fitted or top-dose-only effect; inactive = no such curve, though single readings can be large or run the other way.

The experiment deals with Peripheral myelin protein 22 (Rattus norvegicus) (UniProt P25094). In words: Cell-based HiBiT reporter assay to measure PMP22 protein expression in S16 Pmp22-HiBiT cells. The note with it: S16 Schwann Pmp22-HiBiT, NanoGlo luminescence, 48 h; series mostly up to 27.9 µM. From the text: Assay Provider: Jim Inglese Ph.D. National Center for Advancing Translational Science, National Institutes of Health, Rockville, MD CMT is a heterogeneous group of neurological disorders that affect approximately 1 in 2,500 people. In particular, the most common form of CMT, CMT1A is genetically linked to the duplication of the PMP22 gene which leads to Schwann cell overexpression, thus manifesting itself as a typical case of dose-sensitive diseases. To identify small molecule compounds that can mediate the expression of PMP22 we developed a phenotypic assay screening strategy by utilizing genome editing techniques to construct Schwann cell lines containing novel reporter technology to monitor the transcriptional or translational regulation of PMP22. For high sensitivity we use a bioluminescent reporter system embedded in the 3' UTR of the PMP22 gene (S16(c9) Pmp22-F2sN) to identify compounds that inhibit gene expression. […] We can further discriminate the effect of all transcriptionally active molecules on PMP22 translation or stability with an assay that incorporates a short NLuc peptide (HiBiT) at the C-terminus of expressed PMP22 (S16(f8) PMP22-HiBiT) allowing alpha complementation and luminescence detection of membrane-associated PMP22 protein. These assays were screened against the NCATS Sytravon Library Collection. Miniaturization of these assays to 1536-well plate format for quantitative high throughput screening (qHTS) yielded rich data sets immediately from the qHTS assay (S16(c9) Pmp22-F2sN), when compared with data from a cell viability assay (Cell TiterGlo) to identify compounds that decreased the output signals through cellular toxicity to streamline the selection process of actives for subsequent characterization using the HiBiT assay (S16(f8) PMP22-HiBiT).
Sequence of Peripheral myelin protein 22 (Rattus norvegicus) (P25094 whole entry, looked up): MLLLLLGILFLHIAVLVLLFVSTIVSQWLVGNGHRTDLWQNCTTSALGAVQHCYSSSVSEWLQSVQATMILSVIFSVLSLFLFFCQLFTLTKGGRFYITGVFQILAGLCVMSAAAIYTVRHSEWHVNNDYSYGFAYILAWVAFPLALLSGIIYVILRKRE
Cell-based HiBiT reporter assay in S16 Pmp22-HiBiT cells PROTOCOL TABLE (format as described by Inglese J, Shamu CE and Guy RK. 2007) SEQUENCE No. (e.g., 1, 2, 3, etc.); PARAMETER (e.g., Cells, Incubation, Reagent, etc.); VALUE and DESCRIPTION. 1. Cells. Add 1,500 cells in 5 uL in growth media (DMEM High Glucose, No Phenol Red media + 10% heat-inactivated FBS + 1% Pen/Strep supplemented media) per well into Greiner 1536-well white/solid bottom high base, TC-treated plates. 2. Compounds. Library compounds and controls added at 23nL per well, transferred by Pin Tool. 3. Incubation. Incubate plates at 37C, 5% CO2, 95% RH for 48 h. 4. Media removal. Invert and centrifuge plates. 5. Reagent. Add 3uL NanoGlo HiBiT Lytic Detection Reagent per well of Greiner 1536-well plates. 6. Incubation. Incubate plates at room temperature for 15 min., protect from light. 7. Detector. NLuc luminescence measured using CCD-based camera (Viewlux). NOTES (numbers refer to Sequence numbers above; values are from representative experiments) 7. Luminescence Read: Clear filter; Exposure = 10 sec, Gain = High, Speed = Slow, Binning = 2X REFERENCES: 1. Inglese J, Shamu CE and Guy RK, Reporting data from high throughput screening of small molecule libraries, Nature Chemical Biology, 2007, 3(8): 438-441. doi.org/10.1038/nchembio0807-438 2. Yasgar A, Shinn P, Jadhav A, Auld DS, Michael S, Zheng W, Austin CP, Inglese J and Simeonov A, Compound Management for Quantitative High-Throughput Screening. J. Assoc. Lab. Auto., 2008, 13: 79-89. doi: 10.1016/j.jala.2007.12.004
On the technique in general: The HiBiT peptide binds its large partner to form an active luciferase.
Consider `O=C(NCCCN1CCN(c2ccc(F)cc2)CC1)c1cc2c(Cl)nc3ccccc3c2s1`, for which the Potency entry was “inactive”.
For the compound `Cc1ccc(NC(=O)c2nc(S(=O)(=O)Cc3cccc(C)c3)ncc2Cl)cc1`, the Potency is 4.57 µM (active).
As for `Cc1cccc(Nc2c3c(nc4nncn24)CCC3)c1C`, the entry is “inactive”; as for `CC(=O)N1CCc2c(sc(NC(=O)CSc3ccccc3)c2-c2nc3ccccc3s2)C1`, 16.2 µM (active); as for `Cc1ccc(NC(=O)N2CCc3cc(S(=O)(=O)N4CCC(C)CC4)ccc32)cc1F`, “inactive”.
`Cc1cccc(-n2c(=O)c3c(c4cc(C)ccc4n3C)n(CC(=O)NCCC3=CCCCC3)c2=O)c1`: the Potency entry is “inactive”.
Regarding `COc1ccc(NC(=O)c2nc(S(=O)(=O)Cc3ccc(C)cc3)ncc2Cl)cc1`, the Potency was 10.2 µM (active).
As for `Cc1ccc(C(=O)Nc2ccc(S(=O)(=O)N3CCC(c4nc5ccccc5s4)CC3)cc2)cc1`, the entry is “inactive”.
With `COc1ccc(Br)cc1CC1C(=O)Nc2ccccc21` (centres undefined), the Potency was 9.12 µM (active).
As for `Cc1c(Cl)cccc1NC(=O)c1oc2ccc(S(=O)(=O)N3CCC4(CC3)OCCO4)cc2c1C`, the entry is “inactive”; as for `Cn1c(=O)oc2cc(S(=O)(=O)N3CCCC(C(=O)N4CCN(c5ccc(Cl)cc5)CC4)C3)ccc21` (centres undefined), 4.07 µM (active); as for `CCc1ccc(NC(=O)Cn2c(=O)n(-c3ccc(OC)cc3)c(=O)c3ccc(C(=O)NCc4ccc(C)cc4)cc32)cc1`, “inactive”.
As for `CCN(CC)CCNC(=O)c1cc(-c2ccc(Br)s2)nc2ccccc12`, the entry is “inactive”; as for `O=C(Cn1c(-c2cccs2)cc2ccccc21)NCCCN1CCN(c2ccc(F)cc2)CC1`, 6.45 µM (active); as for `COc1ccc(NC(=O)c2oc3ccccc3c2NC(=O)Cc2ccc(F)cc2)c(OC)c1`, “inactive”.
As to `CCOc1ccc(NC(=O)CSc2oc(-c3ccc(F)cc3)nc2S(=O)(=O)c2ccc(C)cc2)cc1`, the Potency result was “inactive”.
Regarding `Cc1cc(C)c(NC(=O)Cn2c(=O)n(Cc3ccco3)c(=O)c3ccc(C(=O)NC4CCCC4)cc32)c(C)c1`, the Potency entry is “inactive”.
As for `CCS(=O)(=O)c1ncc(Cl)c(C(=O)Nc2c(C(=O)c3ccc(C)cc3)oc3ccccc23)n1`, the entry is “inactive”; as for `CCCn1c(=N)c(C(=O)NC(C)c2ccccc2)cc2c(=O)n3ccccc3nc21` (centres undefined), “inactive”.
As for `Cc1ccc(S(=O)(=O)c2nnn3c2nc(NC2CCCCCC2)c2sccc23)cc1C`, the figure is 14.5 µM (active).
As for `COC(=O)c1ccccc1NC(=O)c1nc(S(=O)(=O)Cc2cccc(C)c2)ncc1Cl`, the figure is 6.45 µM (active); as for `COc1ccc(Nc2nc3c(S(=O)(=O)c4ccccc4)nnn3c3ccc(Cl)cc23)cc1`, “inactive”; as for `COCCCNC(=O)c1ccc(-n2c(-c3ccccc3)cc3c2CCC(C)C3)cc1` (centres undefined), 5.75 µM (active).
In the case of `CCOC(=O)c1c(NC(=O)c2nc(S(C)(=O)=O)ncc2Cl)sc(C(C)=O)c1C`, the Potency is 3.24 µM (active).
With `CCCCS(=O)(=O)c1nc(-c2ccc(Br)cc2)cc(-c2ccccc2)c1C#N`, the Potency entry was “inactive”.
For the compound `Cc1ccc(C)c(NC(=O)Cn2c(=O)n(Cc3ccccc3)c(=O)c3oc4ccccc4c32)c1`, the Potency was 14.5 µM (active).
Regarding `Cc1ccc(C)c(NC(=O)Cn2c(=O)n(Cc3ccc4c(c3)OCO4)c(=O)c3ccc(C(=O)NC4CCCCC4)cc32)c1`, the Potency result is “inactive”.
As for `Cc1ccc(C)c(N2CCN(CCCNC(=O)Cn3c(-c4cccs4)cc4ccccc43)CC2)c1`, the figure is 7.24 µM (active); as for `Cc1cccc(N2CCN(C(=O)C3CCCN(S(=O)(=O)c4ccc5c(c4)oc(=O)n5C)C3)CC2)c1C` (centres undefined), “inactive”; as for `COc1ccccc1Nc1nn2c(=O)c3ccc(C(=O)Nc4ccc(F)cc4)cc3nc2s1`, 9.12 µM (active).
As for `CCc1nnc(NC(=O)c2nc(S(C)(=O)=O)ncc2Cl)s1`, the figure is 10.2 µM (active); as for `O=C(Cn1c(-c2cccs2)cc2cc(F)ccc21)NCCCN1CCN(c2ccccc2F)CC1`, 12.9 µM (active).
Take `Cc1ccc(CN2C(=O)C(O)(c3c(C)[nH]c4ccccc34)c3ccccc32)cc1` (centres undefined): the Potency entry is “inactive”.
In the case of `COc1ccccc1-c1cc(C(F)(F)F)nc(S(=O)(=O)CCCC(=O)Nc2ccc(F)cc2F)n1`, the Potency is 5.13 µM (active).
Take `COC(=O)CS(=O)(=O)c1nc2ccccc2nc1N1CCCCC1`: the Potency is 14.5 µM (active).
As for `COc1ccccc1Nc1c2c(nc3ccc(NC(=O)/C=C/c4cccc(OC)c4OC)cc13)CCCC2`, the figure is 5.13 µM (active); as for `CCc1ccc(OCC(=O)Nc2cc3oc4ccccc4c3cc2OC)cc1`, “inactive”.
As for `Cc1cccc(CS(=O)(=O)c2ncc(Cl)c(C(=O)Nc3nc4ccc(F)cc4s3)n2)c1`, the figure is 3.63 µM (active).
As for `COc1ccccc1-c1cc(C(F)(F)F)nc(S(=O)(=O)CCCC(=O)Nc2ccccc2F)n1`, the figure is 10.2 µM (active).
